Compound activity (PubChem)
D2 PAM-1 – Beta-Arrestin HTS for Positive Allosteric Modulators of the Human D2 Dopamine Receptor: Potentiators; DiscoveRx D2 beta-arrestin cells, luminescence, 90 min; 100% = 57 uM dopamine signal; potentiation, % (no concentration beside the values); 360,000 compounds, 0.23% hits; AID 624464, 2012; in the data active = potentiation above about 50%; inconclusive = mostly about 30% to 49%
Target sequence (P14416 whole entry, looked up): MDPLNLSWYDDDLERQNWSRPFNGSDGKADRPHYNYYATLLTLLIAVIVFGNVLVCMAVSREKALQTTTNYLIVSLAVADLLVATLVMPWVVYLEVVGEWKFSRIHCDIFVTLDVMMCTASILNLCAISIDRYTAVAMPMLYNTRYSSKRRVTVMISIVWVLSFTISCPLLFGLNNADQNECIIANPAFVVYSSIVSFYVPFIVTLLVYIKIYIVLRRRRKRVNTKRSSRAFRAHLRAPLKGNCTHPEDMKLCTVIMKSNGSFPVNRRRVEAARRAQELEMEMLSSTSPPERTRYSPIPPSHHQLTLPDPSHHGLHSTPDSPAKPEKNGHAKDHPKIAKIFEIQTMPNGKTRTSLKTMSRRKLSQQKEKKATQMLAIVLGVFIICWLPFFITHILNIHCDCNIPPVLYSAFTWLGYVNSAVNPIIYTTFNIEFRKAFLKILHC
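PathHunter beta-arrestin assay in DiscoveRx D2 cells. Compounds were added with an EC20 of dopamine (50 nM final) for 90 min at 37 deg C. Luminescence was read 1 h after detection reagent, with 57 uM dopamine as the EC100 control.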
Apoferritin bind – qHTS Assay for Identification of Novel General Anesthetics; 350,000 compounds, 0.074% hits; Potency, µM (top dose mostly 77.5 µM), without a hit: at the highest dose activity change, negative = displacement, actives largely listed as inhibitors; apoferritin/1-aminoanthracene competitive binding, fluorescence; AID 485281, 2010; active = well fitted inhibition curve with a large enough effect; inconclusive = small, poorly fitted or top-dose-only effect; inactive = no such curve, though single readings can be large or run the other way; note: potency is the fitted concentration of half-maximal effect; % is set by controls: 0 for no effect and ±100 for the full control effect; nearly all actives have a fitted effect of over 20% in size
Target sequence (P02791 2-175 limits assumed): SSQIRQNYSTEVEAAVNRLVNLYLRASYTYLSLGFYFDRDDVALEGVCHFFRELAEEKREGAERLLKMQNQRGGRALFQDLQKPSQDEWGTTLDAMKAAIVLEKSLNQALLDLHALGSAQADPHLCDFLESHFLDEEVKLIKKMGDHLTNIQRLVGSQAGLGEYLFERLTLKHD
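Read-out: endpoint 1-AMA fluorescence, excitation 380 nm and emission 535 nm, after compounds sit 10 min at room temperature with 10 uM horse-spleen apoferritin in 50% saturated 1-AMA/PBS. Values come from four-parameter Hill fits.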
D2 antagonist – HTS Assay for Allosteric Antagonists of the Human D2 Dopamine Receptor: Primary Screen for Antagonists | D(2) dopamine receptor (Homo sapiens), P14416 | HEK293 TREx D2 cells, calcium flux, dopamine EC80 | inhibition, % at 10 µM | 340,000 compounds, 2% hits; in the data active = inhibition above about 30%; inactive = below that, where a call was filed; note: 0% is about no effect
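Calcium mobilization kinetics were recorded at 1 s intervals in tetracycline-induced HEK293 T-REx D2 cells, first for 180 s after compound addition and then 180 s after EC80 dopamine.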
D2 ag-1 – HTS Assay for Allosteric Agonists of the Human D2 Dopamine Receptor: Primary Screen for Agonists; D(2) dopamine receptor (Homo sapiens), P14416; HEK293 T-REx D2 cells, calcium flux agonist mode; activation, % at 2 µM; 340,000 compounds, 0.53% hits;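 active = activation over 3 SD above normal in the single-dose calcium agonist read, cut at about 30% in these data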; note: 0% is about no effect
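HEK293 Trex D2 cells, tetracycline-induced, o/n 30 C 5% CO2; no-wash Ca dye, RT 30–90 min; 10-cycle baseline, 23 nl cpd added, kinetic Ca read 180 s; agonist hits = positive Ca response.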
D2 ag-2 – Beta-Arrestin HTS for Positive Allosteric Modulators of the Human D2 Dopamine Receptor: Agonists; D(2) dopamine receptor (Homo sapiens), P14416; activation, % (test concentration not listed); DiscoveRx PathHunter D2 beta-arrestin, luminescence, 90 min; 100% = 57 uM dopamine signal; 360,000 compounds, 0.084% hits; in the data active = activation above about 40%; inconclusive = between about 15% and that limit
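DiscoveRx PathHunter D2 beta-arrestin cells (2,100/well) attached overnight, then compound-stimulated 90 min at 37 C in HBSS/10 mM HEPES/0.1% Tween-20 buffer; beta-galactosidase complementation read by luminescence after 1 h at ambient temperature. Dopamine 57 uM final (EC100) as control.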
D2 PAM-2 – HTS Assay for Positive Allosteric Modulators of the Human D2 Dopamine Receptor: Primary Screen for Potentiators; 340,000 compounds, 0.34% hits; potentiation, % at 10 µM; AID 485347, 2010; HEK293 T-REx D2, calcium flux, EC20 dopamine potentiation;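 active = potentiation over 3 SD above the plate norm, cut at about 30% in these data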; note: 0% is about no effect
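Primary screen. Calcium kinetics in induced HEK293 T-REx D2 cells: compound pre-addition 180 s, EC20 dopamine, 180 s more.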
* marks the source's active call; other numbers are inactive results; ? = inconclusive; / = no result shown; [ ] = remark or other dose. Only some compounds are listed: those with a hit (about 2.5% of all), similar ones and a draw of the others.

SMILES	D2 PAM-1	Apoferritin bind	D2 antagonist	D2 ag-1	D2 ag-2	D2 PAM-2
C/C(=N\NC(=S)NCC(C)(C)C)c1cc(F)cc(F)c1O	-15	-12%	37*	2	3	-17
O=C(CSc1nnc(-c2ccco2)n1-c1ccccc1)N1CCN(C(=O)c2ccco2)CC1	1	-6%	65*	2	-2	/
O=C(NCc1ccccc1)c1ccc2c(c1)C(=O)N(CC1CCCO1)C2=O (configuration not stated)	-5	-15%	31*	-1	4	-10
Oc1ccc(/C=N/N2CCCCC2)c(O)c1O	9	-1%	/	/	2	/
CC1CN(CCCCOc2ccc(Cl)c3ccccc23)CC(C)O1 (configuration not stated)	-12	-4%	58*	-2	0	-24
O=C(NCCN1CCN(C(=O)c2ccc(F)cc2)CC1)c1ccc(F)cc1	-12	-5%	64*	0	0	-28
Cc1ccc2nc(SCC(=O)Nc3cccc(Cl)c3)nc(=O)n2c1	-6	/	-14	1	3	-6
COc1ccc(C(=O)CC(Sc2ccccc2N)c2ccc(OC)cc2)cc1 (configuration not stated)	-28	/	/	/	-7	/
CC(C)(C)C1CCC(OCC(O)CN2CCCC2)CC1 (configuration not stated)	2	-16%	-8	-1	-7	12
COc1ccccc1C1CC(=O)NC(C)=C1C(=O)OC1CCCCCC1 (configuration not stated)	/	-7%	/	-1	/	17
COc1ccccc1N1CCN(CCC(=O)Nc2cccc(F)c2)CC1	-42	-12%	/	21	2	-32
CCc1cc(C(=O)NCC(c2ccc(OC)cc2)N2CCOCC2)sc1C (configuration not stated)	-29	/	-10	-1	-1	-15
Cc1nc2ccc(Cl)cc2nc(C)/c1=N\O	83*	-21%	-11	1	13	8
CCOC(=O)N1CCc2c(sc3c2c(=O)n(CCc2ccccc2)c(=O)n3CC(=O)Nc2cccc(C)c2)C1	/	4%	/	0	/	2
c1ccc2sc(-c3ccc4c(c3)OCO4)nc2c1	-12	?	11	0	0	31*
COc1ccccc1/C=C/CN1CCN(Cc2ccc(C)o2)C(CCO)C1 (configuration not stated)	-17	-11%	49*	0	-4	-21
Cc1ccc(-n2nnc3c(SCC(=O)NCC4CCCO4)ncnc32)cc1 (configuration not stated)	-2	-7%	46*	-1	3	/
C/C(CC(=O)NC12CC3CC(CC(C3)C1)C2)=N\NC(=O)c1ccc(F)cc1	-2	?	-11	0	0	-8
O=C(C1CCN(S(=O)(=O)c2ccccc2)CC1)N1CCN(c2ccccc2F)CC1	-3	/	32*	-1	-2	10
O=C(Cc1ccc(F)cc1)Nc1nnc(SCC(=O)N2CCCCC2)s1	-2	?	-3	-2	0	4
Cc1nc(-c2ccc(F)cc2)c(CC(=O)N2CCN(S(=O)(=O)c3cccc([N+](=O)[O-])c3)CC2)s1	29	/	34*	0	?	-5
CC1CC(C)CN(CC(O)COC2CC(C)CC(C)(C)C2)C1 (configuration not stated)	-24	/	/	/	-5	/
COc1ccccc1N1CCN(CCCCN2C(=O)CCC2=O)CC1	/	-1%	/	/	/	/
Cc1ccc2nc(SCC(=O)N3CCCCCC3)nc(=O)n2c1	-4	/	1	1	0	-9
c1ccc(Nc2ncnc3sccc23)cc1	-2	-11%	-4	0	2	-1
SMILES	D2 PAM-1	Apoferritin bind	D2 antagonist	D2 ag-1	D2 ag-2	D2 PAM-2
O=C1CC(c2ccncc2)c2cc3c(cc2N1)OCO3 (configuration not stated)	5	-8%	37*	1	-4	5
COc1ccc(C(=O)NNC(=O)CSc2nnc(-c3cccnc3)o2)cc1	2	-6%	3	0	0	42*
O=C(NC1CCN(Cc2ccccc2)CC1)c1ccc(S(=O)(=O)NCc2ccco2)cc1	-32	-10%	36*	1	-3	-15
COC(=O)c1c(NC(=O)CN2CCN(c3ccccc3OC)CC2)c2c(C)cccc2n1C	/	-7%	-10	52*	/	-15
COc1cc(O)c(C(CCN2CCOCC2)c2ccc(N(C)C)cc2)c(OC)c1 (configuration not stated)	-10	-12%	-40	0	-1	0
O=C(CCCN1CCC(O)(c2ccc(Br)cc2)CC1)c1ccc(F)cc1	-33	-10%[29.3 µM]	79*	1	-4	-20
COCCn1c(SCC(=O)Nc2cc(C)on2)nc2cc(Cl)ccc2c1=O	-12	/	1	0	1	72*
CN(C)S(=O)(=O)c1ccc(NC(=O)CSc2nc3ccccc3n2-c2ccccc2)cc1	-4	-1%	15	-1	1	2
CCOC(=O)C(=NCCCN(C)C)NNc1cc(C(F)(F)F)ccc1Cl	-6	-11%	35*	-1	0	-14
COc1ccc(C(=O)N2CCN(S(=O)(=O)c3ccc(Cl)cc3)CC2)cc1OC	-3	-9%	0	1	3	6
Cc1ccc(C(=O)NC(=S)Nc2ccccc2C(F)(F)F)c(C)c1	-10	3%	4	0	-1	-8
CC1(C(=O)NC2CCN(Cc3ccccc3)CC2)CCN1CCc1ccccc1 (configuration not stated)	-21	/	/	/	-6	/
Cc1csc(/C(=N/OC(=O)c2ccco2)C(N)=O)n1	-3	10%	42*	0	-4	4
COc1ccc(NC(=O)c2cc(Br)ccc2Cl)c(OC)c1	-13	0%	-19	0	-3	0
COc1cccc(C(=O)Nc2cc3c(cc2C(=O)c2ccc(C)cc2)OCCO3)c1	/	9%	/	0	/	-4
